An excerpt weighted towards active compounds, which were near 7.3% of everything screened.
NPC1 prom act = activates the NPC1 promoter | Huh7 NPC1 promoter luciferase reporter, 24 h | Potency, µM (doses to about 9.22 µM), hits mostly activators | 2.4% of 320,000 active | AID 485313; note: nearly all actives have a fitted effect of over 60% in size
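Compounds in DMSO were transferred onto Huh7 NPC1-luciferase reporter cells pre-incubated 2 h; after 24 h at 37 °C, Amplite reagent was dispensed and luminescence recorded 10 min later.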
Luc counter = counter-screen: inhibitors of Kinase-Glo firefly luciferase. Kinase-Glo luciferase, ATP luminescence, 8 min. AID 1379. Q27757. Potency, µM (top dose mostly 38.3 µM), actives largely listed as inhibitors. 0.28% of 200,000 active; note: nearly all actives have a fitted effect of over 60% in size
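Substrate mix (final 50 mM imidazole pH 7.2, 50 mM KCl, 7 mM MgCl2, 10 uM ATP, 0.01% Tween 20, 0.05% BSA) plus pin-tool compound, then Kinase-Glo detection mix; 8 min ambient, luminescence read.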
ELG1 genotoxic = inducers of genotoxicity in HEK293T ELG1-luciferase cells. 1.3% of 330,000 active. Potency, µM (top dose mostly 46 µM), actives largely listed as activators. AID 504466. HEK293T ELG1-luciferase reporter, luminescence, 16 h; note: nearly all actives have a fitted effect of over 60% in size
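DMSO vehicle served as control against compound-treated ELG1-luciferase HEK293T cells; exposure lasted 16 hr at 37 °C and 5% CO2, followed by ONE-Glo luminescence detection after 30 min.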
SMN2 splice enh = enhancers of SMN2 splice variant expression; HEK293 SMN2-luciferase splicing reporter, luminescence, 30-36 h; Potency, µM (series often up to 46.1 µM), hits mostly activators; 2.8% of 210,000 active; note: nearly all actives have a fitted effect of over 55% in size
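HEK293 cells carry an SMN2 minigene-luciferase reporter in which exon 7 inclusion puts luciferase in frame. Cells were seeded at 2000 cells/well, attached for 10-12 hours, then exposed to compounds for 30-36 hours at 37C before ONE-Glo luminescence.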
Rab9 prom act = activators of Rab9 promoter. Potency, µM (highest dose often 9.22 µM), hits mostly activators. Huh7 Rab9 promoter-luciferase reporter, luminescence, 24 h. 2.8% of 320,000 active; note: nearly all actives have a fitted effect of over 60% in size
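Cells were plated at 1500 per well in reduced-serum medium with 10% FBS and left 2 h. Compound in DMSO was then added for 24 h at 37 °C. Reporter signal was read by luminescence after 10 min with luciferase detection reagent.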
FLuc counter = firefly luciferase modulation, counter-screen for miR-21 project | P08659 | purified FLuc, Km substrates, luminescence inhibition | Potency, µM (titrated, usually from 57.5 µM), usual class: inhibitors | 6.9% of 360,000 active; note: nearly all actives have a fitted effect of over 55% in size
Target sequence (P08659 whole entry, looked up): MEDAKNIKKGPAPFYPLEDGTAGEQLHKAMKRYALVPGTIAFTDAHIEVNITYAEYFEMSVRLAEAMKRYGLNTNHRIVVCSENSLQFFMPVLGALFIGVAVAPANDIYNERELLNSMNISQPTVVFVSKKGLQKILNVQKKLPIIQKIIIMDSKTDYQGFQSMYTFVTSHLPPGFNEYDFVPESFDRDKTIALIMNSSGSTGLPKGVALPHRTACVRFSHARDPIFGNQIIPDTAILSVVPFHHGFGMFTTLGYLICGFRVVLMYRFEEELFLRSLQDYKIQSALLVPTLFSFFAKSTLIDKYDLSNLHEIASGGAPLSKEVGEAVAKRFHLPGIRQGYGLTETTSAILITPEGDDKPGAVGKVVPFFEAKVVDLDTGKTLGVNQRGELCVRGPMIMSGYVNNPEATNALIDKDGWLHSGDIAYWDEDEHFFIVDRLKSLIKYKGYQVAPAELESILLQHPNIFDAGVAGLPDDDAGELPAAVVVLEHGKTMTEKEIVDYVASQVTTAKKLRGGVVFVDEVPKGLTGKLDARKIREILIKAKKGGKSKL
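Purified P. pyralis luciferase, 10 nM final, with Km-level 10 uM D-luciferin and 10 uM ATP in 50 mM Tris acetate pH 7.5, 10 mM Mg acetate, 0.01% Tween-20, 0.05% BSA; 6-point qHTS titration about 60 µM downward; luminescence read.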
Large screens that a line does not name were inactive. Calls come from the whole dose curve; as a rule, active = well fitted curve in the direction sought with a large enough effect; inconclusive = small, poorly fitted or top-dose-only effect, or another doubt; inactive = no such curve, though single readings can be large; an effect the other way counts as inactive or inconclusive.

Cc1nc(C)c(-c2nnc(-c3ccccc3Cl)o2)cc1C(=O)NN	none (no result: Luc counter, SMN2 splice enh)
COc1ccc(C2C(C(N)=O)=C(C)Nc3nc(-c4cccc(Cl)c4)nn32)cc1OC (stereo unspecified)	ELG1 genotoxic inconclusive, SMN2 splice enh 18µM
COc1ccc(OC)c(NC(=O)c2ccc(Cl)cc2)c1	FLuc counter inconclusive
Cc1[nH]c2ccccc2c1/C=N/NC(=O)c1cccs1	ELG1 genotoxic inconclusive, SMN2 splice enh inconclusive, FLuc counter 26.9µM
COc1cccc(COc2ccc3ccc(=O)oc3c2)c1	NPC1 prom act inconclusive, ELG1 genotoxic inconclusive, Rab9 prom act 3.2µM, FLuc counter 13µM (no result: Luc counter, SMN2 splice enh)
COc1cc(-c2nnc(-c3cccs3)o2)cc(OC)c1OC	SMN2 splice enh inconclusive
O=C(O)c1nc2nc(Cl)c(Cl)nc2[nH]1	none
COc1ccc(C2CC(c3ccncc3)=NN2c2ccc(S(N)(=O)=O)cc2)cc1 (stereo unspecified)	ELG1 genotoxic 20.6µM (no result: NPC1 prom act, Luc counter, SMN2 splice enh, Rab9 prom act, FLuc counter)
NC(=O)N/N=C/c1sc(=O)n(-c2ccccc2)c1Cl	FLuc counter inconclusive (no result: Luc counter, SMN2 splice enh)
Cc1ccc([N+](=O)[O-])cc1N/C=C1\CCc2ccccc2C1=O	NPC1 prom act 4.47µM, Rab9 prom act inconclusive, FLuc counter inconclusive
Cn1cc(/C=N/Nc2ccccc2)c2ccccc21	ELG1 genotoxic inconclusive, SMN2 splice enh inconclusive, Rab9 prom act inconclusive, FLuc counter 13.5µM
CCOC(=O)CCc1c(C)c2ccc(OCC)c(C)c2oc1=O	FLuc counter 12µM
CCO[C@@H]1OC(C(=O)NC2CC2)=C[C@H](C(C)(C)C)[C@H]1CCCO	none (no result: Luc counter, SMN2 splice enh)
CCCOc1ccc(CNC(=O)CCCn2nc(C)c3sc4ccccc4c3c2=O)cc1	FLuc counter 7.6µM (no result: NPC1 prom act, Luc counter, ELG1 genotoxic, SMN2 splice enh, Rab9 prom act)
CCC(COC(C)=O)Nc1nc2c([nH]1)c(=O)n(C)c(=O)n2C (stereo unspecified)	none (no result: Luc counter, SMN2 splice enh)
CCC(CC)NC(=O)CON=C1c2ccccc2-c2ccccc21	none
COCCn1c(C)cc(C(=O)COC(=O)CCN2C(=O)c3ccccc3C2=O)c1C	FLuc counter inconclusive
Cc1cc(C(=O)COC(=O)c2cc(Cl)ccc2N)c(C)n1Cc1ccco1	NPC1 prom act 3.5µM, ELG1 genotoxic 9.2µM, SMN2 splice enh 14µM, Rab9 prom act 2.5µM, FLuc counter 2.4µM
COc1ccc(/C=N/NC(=O)c2ccccc2O)cc1Cn1nnc2ccccc21	FLuc counter 21µM (no result: Luc counter, SMN2 splice enh)
CCC(=O)Nc1c2c(nn1-c1ccccc1)CSC2	none (no result: Luc counter, SMN2 splice enh)
O=C(Nc1ccccc1)C1CCCN1C(=O)Nc1ccccc1[N+](=O)[O-] (stereo unspecified)	none
Cc1ccc(-c2cc(C(=O)N3CCN(C4CCS(=O)(=O)C4)CC3)c3ccccc3n2)cc1 (stereo unspecified)	none (no result: Luc counter, SMN2 splice enh, FLuc counter)
O=C(O)c1cc(-c2ccc(Br)s2)nc2ccccc12	FLuc counter 8.5µM (no result: Luc counter, SMN2 splice enh)
CCCCOc1ccc(N(CC(=O)NCc2ccccc2)C(=O)c2csnn2)cc1	none (no result: Luc counter, SMN2 splice enh)
Cc1ccc(-c2nn(-c3ccccc3)cc2C(=O)O)o1	FLuc counter inconclusive
CN(C)S(=O)(=O)c1cccc(NC(=O)COC(=O)/C=C/c2ccco2)c1	FLuc counter inconclusive
O=[N+]([O-])c1ccc(C2=Nc3cc(Cl)ccc3OC2)cc1	FLuc counter 15µM
O=S1(=O)N=C2CCCCCN2C(c2ccc(Cl)cc2)N1 (stereo unspecified)	none
CCOC(=O)C1=C(C)N=C(SC)N(C)C1c1ccccc1 (stereo unspecified)	none
CS(=O)(=O)Cc1ccc(C(=O)Nc2cccc(-c3nc4ccccc4[nH]3)c2)cc1	FLuc counter 13µM (no result: Luc counter, SMN2 splice enh)
CCCc1ccc(C(=O)CCC(=O)O)cc1	FLuc counter 24µM
COCc1cc(C)nc(SCC(=O)Nc2nc(C)cs2)c1C#N	NPC1 prom act 0.63µM, ELG1 genotoxic inconclusive, Rab9 prom act 0.71µM, FLuc counter 12µM (no result: Luc counter, SMN2 splice enh)
NC(N)=N/N=C/c1ccc(OCc2ccc(Cl)cc2)cc1	NPC1 prom act 3.5µM, ELG1 genotoxic inconclusive, Rab9 prom act inconclusive, FLuc counter 6µM (no result: Luc counter, SMN2 splice enh)
O=C(COc1ccccc1)Nc1cccc(-c2nc3ccccc3[nH]2)c1	SMN2 splice enh inconclusive, FLuc counter 17µM
COc1ccccc1C(CC(=O)N1CCCC1)c1ccc2c(c1)OCO2 (stereo unspecified)	none
Cc1cc2oc(=O)c(CC(=O)O)c(C)c2c2occ(-c3ccccc3)c12	FLuc counter 6µM (no result: NPC1 prom act, Luc counter, ELG1 genotoxic, Rab9 prom act)
O=C(COc1ccc(F)cc1)Nc1ccc(Cl)c(-c2nc3ccccc3[nH]2)c1	none (no result: NPC1 prom act, Luc counter, ELG1 genotoxic, SMN2 splice enh, Rab9 prom act)

Compound activity deposited in PubChem BioAssay by National Center for Advancing Translational Sciences (NCATS).
